# The list is not random: actives were taken first. Their share in the collection is about 9.4%.
# NPC1 prom act = qHTS Assay for NPC1 Promoter Activators; AID 485313, 2010; Potency, µM (series often up to 9.22 µM), inactives show at the highest dose activation, usual class: activators; 320,000 tested, 2.4% active; Huh7 NPC1 promoter luciferase reporter, 24 h; further: % of control where 0% means no effect; nearly all actives have a fitted effect of over 60% in size
#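 Stably transfected Huh7 (NPC1 promoter→luciferase), 1500 cells/well in Opti-MEM + 10% FBS, 2 h settle, then compound 24 h at 37 °C. Luminescence after 10 min with Amplite reagent.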
# ELG1 genotoxic = qHTS screen for small molecules that induce genotoxicity in human embryonic kidney (HEK293T) cells expressing luciferase-tagged ELG1; HEK293T ELG1-luciferase reporter, luminescence, 16 h; Potency, µM (highest dose often 46 µM), inactives show at the highest dose activity change, positive = activation, hits mostly activators; 330,000 tested, 1.3% active; AID 504466, 2011; further: % of control where 0% means no effect; nearly all actives have a fitted effect of over 60% in size
#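 Reporter readout depends on ELG1 protein level, which increases with genetic stress. After 16 hr compound exposure at 37 °C, luciferase activity was quantified using ONE-Glo.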
# SMN2 splice up = qHTS Assay for Enhancers of SMN2 Splice Variant Expression | HEK293 SMN2-luciferase splicing reporter, luminescence, 30-36 h | Potency, µM (series often up to 46.1 µM), inactives show at the top dose activity change, positive = activation, hits mostly activators | 210,000 tested, 2.8% active | AID 1458, 2008; further: % of control where 0% means no effect; nearly all actives have a fitted effect of over 55% in size
#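 HEK293 cells carry an SMN2 minigene-luciferase reporter in which exon 7 inclusion puts luciferase in frame. Cells were seeded at 2000 cells/well, attached for 10-12 hours, then exposed to compounds for 30-36 hours at 37C before ONE-Glo luminescence.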
# ELG1 DNA repair = qHTS screen for small molecules that inhibit ELG1-dependent DNA repair in human embryonic kidney (HEK293T) cells expressing luciferase-tagged ELG1; HEK293T ELG1-luciferase reporter, luminescence, 16 h; DNA damage induced by 5-fluorouridine; Potency, µM (top dose mostly 46.1 µM), for inactives: top-dose activity change, negative = inhibition, hits mostly inhibitors; 330,000 tested, 2.3% active; further: on the % scale 0 is the no-effect control and ±100 the full control effect; nearly all actives have a fitted effect of over 55% in size
#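 Luminescence from the luciferase reporter, measured 30 min after ONE-Glo reagent at room temperature, was the read-out. Beforehand, 2,000 cells per well were exposed for 16 hr at 37 °C to 5-fluorouridine together with compound or vehicle.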
# Rab9 promoter act = qHTS Assay for Rab9 Promoter Activators. Huh7 Rab9 promoter-luciferase reporter, luminescence, 24 h. Potency, µM (series often up to 9.22 µM), for the others: top-dose activation, negative = inhibition, most hits filed as activators. 320,000 tested, 2.8% active; further: % of control where 0% means no effect; nearly all actives have a fitted effect of over 60% in size
#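 Luminescence from Amplite-detected luciferase (10 minutes, ambient) reports Rab9 promoter activation. Before that, stable Rab9-luciferase Huh7 cells (1500/well, reduced-serum OP-MEM I plus 10% FBS) were exposed to compound for 24 hours at 37C.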
# FLuc modulator = qHTS profiling assay for firefly luciferase inhibitor/activator using purifed enzyme and Km concentrations of substrates (counterscreen for miR-21 project); 360,000 tested, 6.9% active; Potency, µM (series often up to 57.5 µM), inactives show at the highest dose activity change, negative = inhibition, actives largely listed as inhibitors; AID 588342, 2011; purified FLuc, Km substrates, luminescence inhibition; Luciferin 4-monooxygenase (Photinus pyralis), P08659;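 further: plate controls were vehicle for no effect and reference inhibitor for full effect; nearly all actives have a fitted effect of over 55% in size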
# Target sequence (P08659 whole entry, looked up): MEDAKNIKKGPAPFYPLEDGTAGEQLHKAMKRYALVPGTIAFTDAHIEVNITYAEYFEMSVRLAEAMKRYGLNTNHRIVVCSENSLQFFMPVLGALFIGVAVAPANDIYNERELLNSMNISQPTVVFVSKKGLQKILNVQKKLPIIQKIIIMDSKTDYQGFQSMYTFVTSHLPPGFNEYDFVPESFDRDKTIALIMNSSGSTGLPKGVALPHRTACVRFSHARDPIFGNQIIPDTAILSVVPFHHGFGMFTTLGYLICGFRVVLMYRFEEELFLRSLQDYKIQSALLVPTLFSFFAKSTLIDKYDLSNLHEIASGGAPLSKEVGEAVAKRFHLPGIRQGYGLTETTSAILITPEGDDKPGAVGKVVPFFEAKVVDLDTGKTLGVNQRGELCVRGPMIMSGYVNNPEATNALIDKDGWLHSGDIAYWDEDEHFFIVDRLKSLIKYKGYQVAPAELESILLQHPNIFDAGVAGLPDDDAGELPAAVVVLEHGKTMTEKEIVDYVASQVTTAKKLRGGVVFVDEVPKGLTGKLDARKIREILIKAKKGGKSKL
#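 Biochemical qHTS of compounds, final roughly 60 µM downward over six points, against 10 nM purified firefly luciferase using Km concentrations of substrates (10 uM D-luciferin, 10 uM ATP) in Tris acetate pH 7.5 buffer; luminescence output.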
# The depositor's hits bear a star; ? = inconclusive; . = no result given; [ ] = dose if it differs, or a comment. The call rests on the fitted dose curve; in most records, active means well fitted curve in the direction sought with a large enough effect; inconclusive means small, poorly fitted or top-dose-only effect, or another doubt; inactive means no such curve, though single readings can be large; an effect the other way counts as inactive or inconclusive. Potency means the concentration at half of the fitted maximal effect.
SMILES,NPC1 prom act,ELG1 genotoxic,SMN2 splice up,ELG1 DNA repair,Rab9 promoter act,FLuc modulator
C[C@]12c3[nH]c4ccc(Cl)cc4c3CCN1C(=O)[C@@H](CC(=O)NCCc1ccccn1)C[C@@H]2C(=O)N1CCCCC1,.,-1.5%,.,7.3µM*,.,.
CC(C)CCNC(=O)c1cccc(-n2cnc3cccnc32)c1,.,.,.,.,.,-3.6%
COc1ccc(-c2nc(-c3cccs3)no2)cc1,0.316µM*,?,.,?,0.1µM*,0.0849µM*
COc1ccccc1-c1noc(-c2ccccc2C(=O)Nc2ccccc2)n1,11.2%,3.8%,-3.2%,1.9%,25.9%,10.7µM*
O=C(c1csnn1)N1CCC2(CCCN(Cc3cc(C(F)(F)F)cc(C(F)(F)F)c3)C2)CC1,.,.,-5.6%,.,.,.
COc1ccc(-c2cc(OC(=O)c3cccc(Cl)c3)c3c(C)oc(C)c3c(=O)c2)cc1,.,.,-11.5%,.,.,?
CCc1nnc(NC(=O)CSc2nc(-c3ccc(OC)cc3)ns2)s1,19.3%,?,?,?,?,1.69µM*
Cc1cccnc1CN1CCN(C(=O)c2cc(COc3ccc4ncccc4c3)on2)CC1,-21.9%,-9.6%,.,?,-23.2%,4.5%
COc1ccc(-c2cc(-c3ccc4c(c3)NC(=O)CO4)nc3c2COc2ccc(F)cc2-3)cc1,.,.,2.8%,.,.,-4.8%
O=C(O)/C=C/c1cn(-c2ccccc2)nc1-c1cc2ccccc2o1,-1.9%,4.0%,.,16.4%,0.3%,15.1µM*
Cc1c(C(=O)Nc2ccc3nc(N4CCOCC4)sc3c2)oc2ccccc12,0.8%,-5.0%,.,11.2µM*,-4.5%,?
CCOCCCNC(=O)NC(CCC(C)C)c1c(-n2cccc2)sc2c1CCN(C)C2 (stereo not given),.,.,.,.,.,-4.4%
CC(=O)Nc1ccc2[nH]c3ccccc3c2c1,3.4%,0.8%,.,?,20.9%,19µM*
NNc1nc2ccc(F)cc2s1,15.1%,?,21.4%,?,22.1%,19µM*
Cc1cc(C(=O)Nc2cccc(C(=O)O)c2)c(C)o1,3.55µM*,?,?,0.0%,3.98µM*,10.7µM*
COC(=O)Cc1ccc(NC(=S)NCCO)cc1,-2.0%,-4.7%,.,-0.6%,-4.2%,-1.4%
CCN(Cc1ccncc1)C(=O)c1cc(COc2ccc(OC)cc2Cl)on1,3.16µM*,?,.,?,2.82µM*,21.3µM*
Cc1ccc2[nH]c(=O)c(CN(CCc3ccccc3)C(c3nnnn3Cc3ccco3)C(C)C)cc2c1 (stereo not given),-2.6%,-9.1%,.,18.3µM*,-1.1%,4.8%
CCN(Cc1ccncc1)C(=O)c1cc(COc2ccc(F)cc2Cl)on1,1.6%,-4.0%,.,-29.3%,11.2%,-0.1%
Cc1ccc(-c2cc(C(=O)N3CCN(c4ccccc4)CC3)c3ccccc3n2)cc1C,.,.,.,.,.,2.39µM*
Cc1cc(C)cc([N+](=O)[O-])c1,.,.,-1.5%,.,.,.
COc1ccc(CNC(=O)C(c2ccco2)N(C(=O)c2ccccn2)c2ccccc2)cc1 (stereo not given),0.891µM*,?,.,?,0.891µM*,6.75µM*
N#C/C(=C\c1ccc(OC(=O)c2ccc(Cl)s2)cc1)c1nc2ccccc2[nH]1,20.7%,?,17.8µM*,?,?,-2.2%
Cc1nnc(SCC2=C(C(=O)O)N3C(=O)C(NC(=O)Cn4cnnn4)[C@@H]3SC2)s1 (stereo not given in full),.,.,-8.2%,.,.,.
COC(=O)c1ccc(NC(=O)CC2C(=O)N(c3cccc(OC)c3)C(=O)N2Cc2cccc(OC)c2)cc1 (stereo not given),.,.,.,.,.,5.7%
COc1ccc(-c2cc(C(=O)Oc3ccc(C)cc3)c3ccccc3n2)cc1,.,.,15.2%,.,.,?
